Screening results as filed in PubChem BioAssay.
In the library only some 10% were active in any assay of this set; here they are far more common.
BAZ2B inh: qHTS Assay for Inhibitors of BAZ2B; Bromodomain adjacent to zinc finger domain protein 2B (Homo sapiens), Q9UIF8; AlphaScreen BAZ2B-H3K14Ac peptide displacement; Potency, µM (series often up to 114 µM), inactives show at the highest dose activity change, negative = inhibition, most hits filed as inhibitors; actives 4.4% (n = 360,000); AID 504333, 2011; note: potency is the fitted concentration of half-maximal effect; % is set by controls: 0 for no effect and ±100 for the full control effect; nearly all actives have a fitted effect of over 60% in size
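In this displacement format the biotinylated H3(5-23) peptide acetylated at Lys14 serves as ligand at 50 nM, with BAZ2B at 50 nM in PBS pH 7.4 containing 0.01% Tween-20. Donor and acceptor beads are 10 ug/mL final.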
CtBP-E1A inh: qHTS Assay for Inhibitors of the CtBP/E1A Interaction. actives 0.49% (n = 340,000). AlphaScreen GST-E1A/His-CtBP binding, 1536-well; hits give low values. activity change, % (no concentration beside the values); in the data active = activity change below about -65%; inconclusive = mostly about -30% to -63%; note: % is set by controls: 0 for no effect and ±100 for the full control effect
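AlphaScreen with 125 nM GST-E1A and 125 nM His-CtBP (5X stocks) in Tris pH 8.0, 300 mM NaCl, BSA, Tween 20, TCEP. Compounds preincubated 2 h at 37 deg C, then glutathione donor/nickel acceptor beads added for 1 h at 37 deg C in dark.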
JMJD2A Tudor: qHTS Assay for Inhibitors of JMJD2A-Tudor Domain; Lysine-specific demethylase 4A (Homo sapiens), O75164; AlphaScreen JMJD2A-Tudor / H3K4me3 peptide binding; Potency, µM (doses to about 114 µM), without a hit: at the top dose activity change, negative = inhibition, usual class: inhibitors; actives 4.4% (n = 390,000); AID 504339, 2011; note: potency is the fitted concentration of half-maximal effect; % is set by controls: 0 for no effect and ±100 for the full control effect; nearly all actives have a fitted effect of over 50% in size
Target sequence (O75164 whole entry, looked up, the tested form may be a part): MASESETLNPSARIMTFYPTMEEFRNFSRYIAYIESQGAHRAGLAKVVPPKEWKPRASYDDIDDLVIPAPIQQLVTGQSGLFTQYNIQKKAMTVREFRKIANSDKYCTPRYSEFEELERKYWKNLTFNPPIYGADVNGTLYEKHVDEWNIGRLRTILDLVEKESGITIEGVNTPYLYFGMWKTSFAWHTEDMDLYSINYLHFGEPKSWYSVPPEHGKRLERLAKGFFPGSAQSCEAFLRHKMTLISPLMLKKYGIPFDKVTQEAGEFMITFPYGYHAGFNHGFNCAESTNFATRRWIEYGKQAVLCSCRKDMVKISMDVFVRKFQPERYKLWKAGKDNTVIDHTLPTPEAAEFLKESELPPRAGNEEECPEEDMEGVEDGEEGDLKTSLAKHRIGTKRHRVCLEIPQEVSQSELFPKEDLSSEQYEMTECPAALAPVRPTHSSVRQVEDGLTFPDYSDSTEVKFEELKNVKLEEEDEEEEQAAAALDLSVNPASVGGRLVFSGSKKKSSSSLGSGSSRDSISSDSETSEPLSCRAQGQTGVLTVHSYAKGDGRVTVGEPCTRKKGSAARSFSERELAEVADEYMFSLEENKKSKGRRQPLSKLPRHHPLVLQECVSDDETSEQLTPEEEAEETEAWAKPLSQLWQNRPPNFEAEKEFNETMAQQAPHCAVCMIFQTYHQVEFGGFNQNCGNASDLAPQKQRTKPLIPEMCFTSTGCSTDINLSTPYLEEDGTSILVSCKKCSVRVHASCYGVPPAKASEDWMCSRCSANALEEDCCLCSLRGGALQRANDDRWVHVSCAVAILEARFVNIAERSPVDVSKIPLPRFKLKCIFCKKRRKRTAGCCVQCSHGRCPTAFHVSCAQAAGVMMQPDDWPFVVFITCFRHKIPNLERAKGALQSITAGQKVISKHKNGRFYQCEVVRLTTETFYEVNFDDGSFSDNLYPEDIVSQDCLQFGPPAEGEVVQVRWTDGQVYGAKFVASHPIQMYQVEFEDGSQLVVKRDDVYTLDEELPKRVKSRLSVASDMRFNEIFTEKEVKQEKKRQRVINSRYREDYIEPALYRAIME
Six1-Eya2 inh: qHTS Assay for Inhibitors of the Six1/Eya2 Interaction; Homeobox protein SIX1 (Homo sapiens) + Protein phosphatase EYA2 (Homo sapiens), …; actives 0.56% (n = 360,000); AID 651725, 2012; AlphaScreen GST-Six1/His-Eya2 binding, biochemical; hits give low values; activity change, % (test concentration not listed); in the data active = activity change below about -65%; inconclusive = mostly about -30% to -63%; note: % is set by controls: 0 for no effect and ±100 for the full control effect
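AlphaScreen with GST-Six1 and His-Eya2 (5X mix: 250 nM and 500 nM), glutathione donor and nickel acceptor beads; buffer 50 mM Tris pH 8.0, 300 mM NaCl, 1 mM TCEP; 1 h at 37 C in the dark.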
HP1b chromo inh: HTS for Inhibitors of HP1-beta Chromodomain Interactions with Methylated Histone Tails; Chromobox protein homolog 1 (Homo sapiens), P83916; AlphaScreen HP1-beta / biotin-H3K9me3 peptide binding; Potency, µM (top dose mostly 114 µM), for the others: at the top dose activity change, negative = inhibition, actives largely listed as inhibitors; actives 0.56% (n = 390,000); note: potency is the fitted concentration of half-maximal effect; nearly all actives have a fitted effect of over 70% in size
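HP1-beta protein (50 nM final) preincubated 30 min at room temperature with biotinylated H3(1-18)K9me3 peptide (50 nM) in PBS pH 7.4, 0.01% Tween-20, then compound added for 30 min. AlphaScreen streptavidin donor/nickel chelate acceptor beads (10 ug/mL final), 30 min dark, luminescence read.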
G9a inh: qHTS Assay for Inhibitors of Histone Lysine Methyltransferase G9a. Potency, µM (titrated, usually from 102 µM), for inactives: top-dose activity, negative = inhibition, usual class: inhibitors. AID 504332, 2011. Histone-lysine N-methyltransferase EHMT2 (Homo sapiens), Q96KQ7. actives 8.8% (n = 350,000). G9a H3K9 monomethylation, AlphaScreen, 2 h; note: potency is the fitted concentration of half-maximal effect; % is set by controls: 0 for no effect and ±100 for the full control effect; nearly all actives have a fitted effect of over 75% in size
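AlphaScreen read-out: biotin-H3K9 peptide (500 nM) methylation by 20 nM enzyme with 20 uM SAM, 2 h at room temperature after 15 min compound preincubation; anti-monomethyl H3K9 antibody plus donor/acceptor beads, 10 min dark.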
* = called active by the depositor; [ ] = dose if it differs, or a comment. Unless noted, calls come from the whole dose curve; as a rule, active = well fitted inhibition curve with a large enough effect; inconclusive = small, poorly fitted or top-dose-only effect; inactive = no such curve, though single readings can be large or run the other way.

How did O=C(Nc1cccc(Cl)c1)N1Cc2ccccc2Oc2ncccc21 do in these assays?
BAZ2B inh: -16%; JMJD2A Tudor: -8%; HP1b chromo inh: 20%; G9a inh: -5%[59 µM]

Results for COc1ccc(S(=O)(=O)N(CCc2ccccc2)CC(=O)Nc2cc(Cl)ccc2C)cc1 ?
BAZ2B inh: 2%; JMJD2A Tudor: 1%; HP1b chromo inh: 36%; G9a inh: 3%[59 µM]

How did Cc1cccc(OC(C)C(=O)Nc2ccccc2C(=O)N2CCCCC2)c1 (stereo not given) do in these assays?
BAZ2B inh: -7%; CtBP-E1A inh: -1; JMJD2A Tudor: -13%; Six1-Eya2 inh: 19; HP1b chromo inh: 16%[57 µM]; G9a inh: 35µM*

What do the screens show for `CC(=O)N(c1ccc2oc(=O)sc2c1)S(=O)(=O)c1cccs1`?
BAZ2B inh: -9%; CtBP-E1A inh: -7; JMJD2A Tudor: inconclusive; Six1-Eya2 inh: -9; HP1b chromo inh: 28%; G9a inh: inconclusive

What do the screens show for `Cc1ccc(Cl)cc1N1CCN(C(=O)Cc2cn(C)c3ccccc23)CC1`?
BAZ2B inh: inconclusive; CtBP-E1A inh: -17; JMJD2A Tudor: inconclusive; Six1-Eya2 inh: -28; HP1b chromo inh: inconclusive; G9a inh: 13µM*

How did Cn1cccc1C(=O)NC(=O)CSc1cccc[n+]1[O-] do in these assays?
BAZ2B inh: -37%; CtBP-E1A inh: 2; JMJD2A Tudor: -10%; Six1-Eya2 inh: -1; HP1b chromo inh: 13%; G9a inh: 28µM*

How did COc1cccc(C(=O)NNC(=O)C(=O)N2CCCCC2)c1 do in these assays?
BAZ2B inh: -21%; CtBP-E1A inh: 0; JMJD2A Tudor: -15%; Six1-Eya2 inh: 1; HP1b chromo inh: 16%; G9a inh: 50µM*

Results for O=C(O)C1C2C=CC(CC2)C1C(=O)O (stereo not given) ?
BAZ2B inh: 50µM*; CtBP-E1A inh: -6; JMJD2A Tudor: -45%[57.1 µM]; Six1-Eya2 inh: -21; HP1b chromo inh: 79µM*; G9a inh: 45µM*

What do the screens show for `COc1ccc(CCNC(=O)NCc2noc3ccc(C)cc23)c(OC)c1`?
BAZ2B inh: -20%; JMJD2A Tudor: -8%; HP1b chromo inh: 22%; G9a inh: -5%[59 µM]

Results for COC(=O)c1cc(OC)c(OC)c(OC)c1NC(=O)c1cc(=O)n(C)c(=O)n1C ?
BAZ2B inh: -9%; JMJD2A Tudor: -5%; HP1b chromo inh: 22%; G9a inh: 28µM*

What do the screens show for `NC(=O)Cc1nc2scc(-c3ccccc3)c2c(=O)[nH]1`?
BAZ2B inh: -19%; CtBP-E1A inh: -3; JMJD2A Tudor: -10%; Six1-Eya2 inh: inconclusive; HP1b chromo inh: -6%; G9a inh: 14µM*

What do the screens show for `COc1ccccc1NC(=O)N(Cc1ccco1)Cc1cc2cc(C)cc(C)c2[nH]c1=O`?
BAZ2B inh: inconclusive; CtBP-E1A inh: -8; JMJD2A Tudor: inconclusive; Six1-Eya2 inh: -18; HP1b chromo inh: -2%; G9a inh: 45µM*

Results for COc1ccccc1/C=C/CN1CCN(c2ccccc2)CC1 ?
BAZ2B inh: 50µM*; CtBP-E1A inh: 3; JMJD2A Tudor: 22µM*; Six1-Eya2 inh: inconclusive; HP1b chromo inh: inconclusive; G9a inh: 11µM*

Results for COc1cc(C2CC(=O)NC(SCC(=O)Nc3ccccc3C)=C2C#N)ccc1O (stereo not given) ?
BAZ2B inh: -6%; CtBP-E1A inh: -1; JMJD2A Tudor: -9%; Six1-Eya2 inh: -2; HP1b chromo inh: 26%; G9a inh: -4%[59 µM]

Results for COc1cccc(CN2CCC(C(=O)Nc3ccc(-c4cccc(C)c4)cc3)CC2)c1O ?
BAZ2B inh: inconclusive; CtBP-E1A inh: -17; JMJD2A Tudor: inconclusive; Six1-Eya2 inh: -19; HP1b chromo inh: -4%; G9a inh: 20µM*

How did CCS(=O)(=O)C1=NN2C(=N)/C(=C\c3ccc(OC(=O)c4ccco4)c(OC)c3)C(=O)N=C2S1 do in these assays?
BAZ2B inh: -39%; CtBP-E1A inh: -16; JMJD2A Tudor: inconclusive; Six1-Eya2 inh: -8; HP1b chromo inh: 14%; G9a inh: 32µM*

How did CCOC(=O)c1ccccc1NC(=O)CN1CCCN(Cc2cccc(Cl)c2)S1(=O)=O do in these assays?
BAZ2B inh: -1%; JMJD2A Tudor: -6%; HP1b chromo inh: 36%; G9a inh: -6%[59 µM]

How did CCc1ccc(NC(=O)c2sc(-n3nc(C)c(Cc4ccc(OC)cc4)c3C)nc2C)cc1 do in these assays?
BAZ2B inh: inconclusive; JMJD2A Tudor: 9%; HP1b chromo inh: 21%; G9a inh: -16%[59 µM]

How did Cc1sc2ncnc(Sc3ccccc3C(=O)Nc3ccc(C#N)cc3)c2c1C do in these assays?
BAZ2B inh: -28%; CtBP-E1A inh: -20; JMJD2A Tudor: -16%; Six1-Eya2 inh: -20; HP1b chromo inh: 12%; G9a inh: inconclusive

What do the screens show for `CCOc1ccccc1/C=N/n1c(COc2ccccc2)n[nH]c1=S`?
BAZ2B inh: inconclusive; JMJD2A Tudor: inconclusive; Six1-Eya2 inh: -18; HP1b chromo inh: -4%; G9a inh: 14µM*

How did Cc1ccc(S(=O)(=O)CNC(=O)c2ccccc2)cc1 do in these assays?
BAZ2B inh: -34%; CtBP-E1A inh: -1; JMJD2A Tudor: 1%; Six1-Eya2 inh: 2; HP1b chromo inh: 66%; G9a inh: inconclusive

What do the screens show for `c1ccc(N2CCN(CCCOc3ccc4c(c3)OCO4)CC2)cc1`?
G9a inh: 20µM*

Results for CCN(CC)CCNC(=O)c1ccc2c(=O)n3nc(Nc4cccc(Cl)c4C)sc3nc2c1 ?
BAZ2B inh: inconclusive; JMJD2A Tudor: inconclusive; HP1b chromo inh: 2%; G9a inh: inconclusive
